± gives the standard deviation of the averaged measurements.
Tested on: E. coli BW25113 marRABp lux reporter
Test: promoter activity interaction Z-score (Lux/OD deviation from empty-vector control); higher = stronger promoter induction by the compound
Description: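 E. coli BW25113 (wild type or ΔmarA/ΔsoxS/Δrob) carrying pTU175 luxCDABE promoter reporters was grown in LB in 384-well plates at 37°C with each of 94 compounds at 4 two-fold concentrations, in biological duplicates. Luminescence and OD600 were read every 30 min for 12 h and integrated as AUC over 8 h (0-8 h WT, 1-9 h mutants). Lux AUC was divided by OD AUC; the interaction score is the residual of a Huber robust fit of each promoter against the empty-vector control, then Z-transformed per promoter.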

## CCN1CCN(C(=O)N[C@@H](C(=O)N[C@@H]2C(=O)N3[C@@H]2SC(C)(C)[C@@H]3C(=O)O)c2ccccc2)C(=O)C1=O [Piperacillin]
0.034 µg/ml, genetic background: wild type
  promoter activity interaction Z-score: -0.259 ± 0.22
0.034 µg/ml, genetic background: ΔmarA
  promoter activity interaction Z-score: -0.115 ± 0.2
0.034 µg/ml, genetic background: Δrob
  promoter activity interaction Z-score: -0.137 ± 0.032
0.034 µg/ml, genetic background: ΔsoxS
  promoter activity interaction Z-score: -0.285 ± 0.24
0.067 µg/ml, genetic background: wild type
  promoter activity interaction Z-score: 0.0282 ± 0.023
0.067 µg/ml, genetic background: ΔmarA
  promoter activity interaction Z-score: -0.147 ± 0.33
0.067 µg/ml, genetic background: Δrob
  promoter activity interaction Z-score: -0.102 ± 0.11
0.067 µg/ml, genetic background: ΔsoxS
  promoter activity interaction Z-score: -0.225 ± 0.29
0.13 µg/ml, genetic background: wild type
  promoter activity interaction Z-score: -0.0179 ± 0.059
0.13 µg/ml, genetic background: ΔmarA
  promoter activity interaction Z-score: -0.0535 ± 0.27
0.13 µg/ml, genetic background: Δrob
  promoter activity interaction Z-score: -0.134 ± 0.096
0.13 µg/ml, genetic background: ΔsoxS
  promoter activity interaction Z-score: -0.159 ± 0.072
0.27 µg/ml, genetic background: wild type
  promoter activity interaction Z-score: -0.12 ± 0.057
0.27 µg/ml, genetic background: ΔmarA
  promoter activity interaction Z-score: -0.117 ± 0.15
0.27 µg/ml, genetic background: Δrob
  promoter activity interaction Z-score: -0.0506 ± 0.1
0.27 µg/ml, genetic background: ΔsoxS
  promoter activity interaction Z-score: -0.145 ± 0.44

## CC[C@H]1OC(=O)[C@H](C)[C@@H](O[C@H]2C[C@@](C)(OC)[C@@H](O)[C@H](C)O2)[C@H](C)[C@@H](O[C@@H]2O[C@H](C)C[C@H](N(C)C)[C@H]2O)[C@](C)(O)C[C@@H](C)CN(C)[C@H](C)[C@@H](O)[C@]1(C)O [Azithromycin]
0.28 µg/ml, genetic background: wild type
  promoter activity interaction Z-score: 0.645 ± 0.36
0.28 µg/ml, genetic background: ΔmarA
  promoter activity interaction Z-score: 0.703 ± 1.2
0.28 µg/ml, genetic background: Δrob
  promoter activity interaction Z-score: 0.528 ± 0.82
0.28 µg/ml, genetic background: ΔsoxS
  promoter activity interaction Z-score: 0.0278 ± 0.18
0.56 µg/ml, genetic background: wild type
  promoter activity interaction Z-score: 1.8 ± 0.42
0.56 µg/ml, genetic background: ΔmarA
  promoter activity interaction Z-score: 1.75 ± 0.93
0.56 µg/ml, genetic background: Δrob
  promoter activity interaction Z-score: 1.66 ± 0.88
0.56 µg/ml, genetic background: ΔsoxS
  promoter activity interaction Z-score: 3.09 ± 1.8
1.1 µg/ml, genetic background: wild type
  promoter activity interaction Z-score: 4.3 ± 0.46
1.1 µg/ml, genetic background: ΔmarA
  promoter activity interaction Z-score: 4.49 ± 2
1.1 µg/ml, genetic background: Δrob
  promoter activity interaction Z-score: 2.983 ± 0.0035
1.1 µg/ml, genetic background: ΔsoxS
  promoter activity interaction Z-score: 4.44 ± 2.6

## COc1ccc(C[C@H](N)C(=O)N[C@H]2[C@@H](O)[C@H](n3cnc4c(N(C)C)ncnc43)O[C@@H]2CO)cc1 [Puromycin]
3.1 µg/ml, genetic background: wild type
  promoter activity interaction Z-score: 0.00293 ± 0.13
3.1 µg/ml, genetic background: ΔmarA
  promoter activity interaction Z-score: 0.189 ± 0.15
3.1 µg/ml, genetic background: Δrob
  promoter activity interaction Z-score: 0.309 ± 0.18
3.1 µg/ml, genetic background: ΔsoxS
  promoter activity interaction Z-score: 0.0658 ± 0.096
6.1 µg/ml, genetic background: wild type
  promoter activity interaction Z-score: 0.213 ± 0.31
6.1 µg/ml, genetic background: ΔmarA
  promoter activity interaction Z-score: 0.623 ± 0.33
6.1 µg/ml, genetic background: Δrob
  promoter activity interaction Z-score: 0.273 ± 0.14
6.1 µg/ml, genetic background: ΔsoxS
  promoter activity interaction Z-score: 0.534 ± 0.15
12.2 µg/ml, genetic background: wild type
  promoter activity interaction Z-score: 0.362 ± 0.15
12.2 µg/ml, genetic background: ΔmarA
  promoter activity interaction Z-score: 0.61 ± 0.46
12.2 µg/ml, genetic background: Δrob
  promoter activity interaction Z-score: 0.305 ± 0.046
12.2 µg/ml, genetic background: ΔsoxS
  promoter activity interaction Z-score: 0.522 ± 0.076
24.5 µg/ml, genetic background: wild type
  promoter activity interaction Z-score: 1.38 ± 0.23
24.5 µg/ml, genetic background: Δrob
  promoter activity interaction Z-score: 2.58
